The record followed here is PubChem BioAssay.

Structures are written as SMILES. A number with no mark means an inactive call. No rule for the calls is given here.

In the test the test system is Aerobactin synthetase IucA (Klebsiella pneumoniae hvKP1). As to the kind of experiment: IucA enzyme inhibition, primary screen, biochemical, Spectrum library (AID 1346200).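 Also: 100% = wells without compound and 0% = wells lacking enzyme.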 To be noted: malachite green pyrophosphate, A620, at 8 µM, hits give low values.
On to `O=C(O[C@@H]1Cc2c(O)cc(O)cc2O[C@@H]1c1cc(O)c(O)c(O)c1-c1c([C@H]2Oc3cc(O)cc(O)c3C[C@H]2OC(=O)c2cc(O)c(O)c(O)c2)cc(O)c(O)c1O)c1cc(O)c(O)c(O)c1`, for which the activity remaining is 111%. To `CO[C@@H]1[C@@H](O[C@@H]2O[C@H](C)[C@@H](O[C@H]3C[C@@](C)(O)[C@H](O)[C@H](C)O3)[C@H](N(C)C)[C@H]2O)[C@@H](CC=O)C[C@@H](C)[C@@H](O[C@H]2CC[C@H](N(C)C)[C@@H](C)O2)/C=C/C=C/C[C@H](C)OC(=O)C[C@H]1O` belongs 96.2%. Turning to `CC1(C)S[C@@H]2C(N3C(=O)[C@@H](c4ccccc4)NC3(C)C)C(=O)N2[C@H]1C(=O)O` (stereo not given in full), the activity remaining is 108%. Next, `CCCCOc1ccc(OCCCN2CCOCC2)cc1`: 104%. On to `CC(=O)/C(=C\c1ccccc1)CC(=O)O`, for which the activity remaining is 98.6%. Next, `CC(C)=CCCC1(C)C=Cc2c(O)c3c(c(CC=C(C)C)c2O1)OC12C(=CCCC1C(C)(C)O[C@@]2(C/C=C(\C)C(=O)O)C(=O)O)C3=O` (stereo not given in full): 116%; `NS(=O)(=O)c1cc2c(cc1Cl)NC(CSCc1ccccc1)=NS2(=O)=O`: 113%. Next, `CCN1CCCC(OC(=O)C(c2ccccc2)c2ccccc2)C1` (stereo not given): 110%; `C[C@]12CCC3c4ccc(O)cc4CCC3C1CC[C@@H]2OC(=O)CCC1CCCC1` (stereo not given in full): 124%. In the case of `O=C1C=CC2=C3c4cc(O)c(O)cc4CC3(O)COC2=C1O` (stereo not given), the activity remaining was 94.5%. To `Nc1ccc(C(=O)O)c(O)c1` belongs 108%; to `CCOC(N)=O`, 107%; to `COc1c(C(C)C)oc2cc3oc(=O)ccc3cc12`, 102%. Next, `CCC[C@@H]1C[C@@H](C(=O)N[C@@H](C2O[C@H](SC)[C@H](O)[C@@H](O)[C@H]2O)[C@H](C)Cl)N(C)C1` (stereo not given in full): 77.4%; `COc1cc2ccc(=O)oc2c(OC)c1OC`: 124%. For the compound `CCOC(=O)C(C)(N)Cc1ccc(O)c(O)c1` (stereo not given), the activity remaining is 105%. Next, `O=C(/C=C(\O)c1ccccc1)c1ccccc1O`: 120%. To `CC(=O)O[C@]1(C(C)=O)CCC2C3C=C(Cl)C4=CC(=O)CC[C@]4(C)C3CC[C@@]21C` (stereo not given in full) belongs 130%; to `CC(=O)O[C@@H]1CC2C(C)(C)[C@@H](O)CC[C@]2(C)C2CC[C@@]3(C)[C@H](c4ccoc4)OC(=O)[C@H]4O[C@]43[C@@]21C` (stereo not given in full), 124%; to `O=C(Oc1cccc2cccnc12)c1ccccc1`, 92.9%. Consider `O=c1c(O)cc([C@H]2Oc3cc(O)cc(O)c3C[C@H]2O)cc2c([C@H]3Oc4cc(O)cc(O)c4C[C@@H]3O)cc(O)c(O)c12`, for which the activity remaining is 104%. Next, `C=C[C@@](C)(O)CCC1C(=C)CCC2[C@@](C)(CO)CCC[C@]12C` (stereo not given in full): 117%; `COC1=CC(=O)C[C@@H](C)[C@]12Oc1c(Cl)c(OC)cc(OC)c1C2=O`: 115%; `O=C(O[C@@H]1Cc2c(O)cc(O)cc2O[C@@H]1c1ccc(O)c(O)c1)c1cc(O)c(O)c(O)c1`: 107%. To `O=c1c(O)c(-c2ccccc2)oc2ccccc12` belongs 92.5%; to `CCCCC(=O)O[C@]1(C(=O)CO)[C@@H](C)CC2C3CCC4=CC(=O)C=C[C@]4(C)[C@@]3(F)C(O)C[C@@]21C` (stereo not given in full), 121%; to `O=C1O[C@H](C(O)CO)C(O)=C1O` (stereo not given in full), 92.2%. Turning to `CC(=O)Oc1c(C)c(C)c2c(c1C)CCC(C)(CCCC(C)CCCC(C)CCCC(C)C)O2` (stereo not given), the activity remaining is 96.6%. To `CC(=O)O[C@]1(C(C)=O)CCC2C3C[C@H](C)C4=CC(=O)CC[C@]4(C)C3CC[C@@]21C` (stereo not given in full) belongs 95.7%; to `O=c1[nH]cnc2c1ncn2C1O[C@H](CO)[C@@H](O)[C@H]1O` (stereo not given in full), 112%; to `CC1(C)CC[C@]2(C(=O)O)CC[C@]3(C)C(=CCC4[C@@]5(C)CC[C@H](O)C(C)(C)C5[C@H](O)C[C@]43C)C2C1` (stereo not given in full), 76.1%. Next, `CC1=C2C(=CO[C@H](C)[C@H]2C)C(=O)C(C(=O)O)=C1O`: 94.3%; `CC(=O)N1CCCC1C(=O)O` (stereo not given): 106%; `C[C@H]1CC2C([C@@H](O)C[C@@]3(C)C2CC[C@]3(O)C(=O)COC(=O)CCC(=O)O)[C@@]2(C)C=CC(=O)C=C12` (stereo not given in full): 91.3%. Next, `CC(C)(Oc1ccc(CCNC(=O)c2ccc(Cl)cc2)cc1)C(=O)O`: 96.6%.
